Data reported in PubChem BioAssay (NCI).
Several values for one entry are separate records, joined by “and”; a condition that tells them apart may be missing. Equal values may be shown once. The panel holds about 83,000 compounds, 20% with a hit somewhere; the sample as a whole holds those more often.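 Percent growth is the endpoint: 0 to 100 indicates growth inhibition (40 means 60% inhibition), 0 means no net growth, and negative values indicate cell death.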 Activity calls are given as the source filed them. The calls were made as follows: active = growth percent below 10; inactive = the rest.

What was measured:
Assay in all cases: NCI-60 one-dose screen, 48 h (100 = growth as untreated, 0 = no growth, -100 = all killed)
Conditions in all cases: 10 µM unless noted
HCT-15 colon = system: HCT-15 colon
HT29 colon = system: HT29 colon
SNB-75 CNS = system: SNB-75 CNS
SNB-19 CNS = system: SNB-19 CNS
U251 CNS = system: U251 CNS
PC-3 prostate = system: PC-3 prostate
SK-MEL-5 melanoma = system: SK-MEL-5 melanoma
UACC-62 melanoma = system: UACC-62 melanoma
LOX IMVI melanoma = system: LOX IMVI melanoma
SK-MEL-28 melanoma = system: SK-MEL-28 melanoma
SK-MEL-2 melanoma = system: SK-MEL-2 melanoma
EKVX NSCLC = system: EKVX NSCLC
SN12C renal = system: SN12C renal
UO-31 renal = system: UO-31 renal
TK-10 renal = system: TK-10 renal
ACHN renal = system: ACHN renal
CAKI-1 renal = system: CAKI-1 renal
A498 renal = system: A498 renal
CCRF-CEM leukemia = system: CCRF-CEM leukemia
MOLT-4 leukemia = system: MOLT-4 leukemia

Measured: growth

CC(C)(C(=O)c1cccnc1)c1cccnc1
inactive: HCT-15 colon 104% and 105% | HT29 colon 104% and 119% | SNB-75 CNS 107% and 103% | SNB-19 CNS 111% and 115% | U251 CNS 103% and 116% | PC-3 prostate 89.5% and 92.5% | SK-MEL-5 melanoma 98.4% and 106% | UACC-62 melanoma 101% and 103% | LOX IMVI melanoma 102% and 111% | SK-MEL-28 melanoma 112% and 121% | SK-MEL-2 melanoma 101% and 99.7% | EKVX NSCLC 102% and 124% | SN12C renal 96.1% and 113% | UO-31 renal 77.5% and 93.4% | TK-10 renal 103% and 110% | ACHN renal 97.3% and 111% | CAKI-1 renal 98.5% and 109% | A498 renal 73.3% and 130% | CCRF-CEM leukemia 91.8% | MOLT-4 leukemia 96.3% and 126%

COc1ccccc1OCC(O)CO (stereo not given)
inactive: HCT-15 colon 95.1% and 105% | HT29 colon 100% and 103% | SNB-75 CNS 87.7% and 90.7% | SNB-19 CNS 96.4% and 84.9% | U251 CNS 96.9% and 81.3% | PC-3 prostate 52.3% and 91.5% | SK-MEL-5 melanoma 104% and 100% | UACC-62 melanoma 100% | LOX IMVI melanoma 99.5% and 100% | SK-MEL-28 melanoma 95.5% and 108% | SK-MEL-2 melanoma 98.3% and 110% | EKVX NSCLC 102% and 83.5% | SN12C renal 95.2% and 103% | UO-31 renal 87.6% and 96.4% | TK-10 renal 98% | ACHN renal 102% and 110% | CAKI-1 renal 90.8% | A498 renal 98% and 87.8% | CCRF-CEM leukemia 98.5% and 97.1% | MOLT-4 leukemia 144% and 121%

CC1CCC(=O)N1c1ccc(N)cc1 (stereo not given)
inactive: HCT-15 colon 108% | HT29 colon 96.6% | SNB-75 CNS 97.4% | SNB-19 CNS 97.8% | U251 CNS 97.3% | PC-3 prostate 94.4% | SK-MEL-5 melanoma 98.9% | UACC-62 melanoma 100% | LOX IMVI melanoma 95.1% | SK-MEL-28 melanoma 107% | SK-MEL-2 melanoma 99.7% | EKVX NSCLC 104% | SN12C renal 106% | UO-31 renal 93.7% | TK-10 renal 94.8% | ACHN renal 104% | CAKI-1 renal 102% | A498 renal 98.4% | CCRF-CEM leukemia 107% | MOLT-4 leukemia 105%

CNc1ccc(Cl)cc1S(=O)(=O)c1ccccc1[N+](=O)[O-]
inactive: HCT-15 colon 105% and 91.3% | HT29 colon 101% and 106% | SNB-75 CNS 73.4% and 11.4% | SNB-19 CNS 110% and 104% | U251 CNS 84.3% and 86.7% | PC-3 prostate 91.9% and 96.2% | SK-MEL-5 melanoma 34.4% and 95.6% | UACC-62 melanoma 60.9% and 69.8% | LOX IMVI melanoma 77.5% and 81.4% | SK-MEL-28 melanoma 96.2% | SK-MEL-2 melanoma 103% and 85.6% | EKVX NSCLC 103% and 94.5% | SN12C renal 89.8% and 98.3% | UO-31 renal 91.8% and 92.6% | TK-10 renal 99.7% and 95% | ACHN renal 107% and 97.9% | CAKI-1 renal 84.6% and 41.1% | A498 renal 118% | CCRF-CEM leukemia 84.9% and 93.3% | MOLT-4 leukemia 85.6% and 103%

Cc1ccc(S(=O)(=O)n2ccnc2)cc1
inactive: HCT-15 colon 105% | HT29 colon 106% | SNB-75 CNS 87.6% | SNB-19 CNS 117% | U251 CNS 101% | PC-3 prostate 103% | SK-MEL-5 melanoma 99.9% | UACC-62 melanoma 92.7% | LOX IMVI melanoma 95.5% | SK-MEL-28 melanoma 111% | SK-MEL-2 melanoma 96.7% | EKVX NSCLC 90.7% | SN12C renal 107% | UO-31 renal 89.9% | TK-10 renal 93% | ACHN renal 104% | CAKI-1 renal 75.3% | A498 renal 96.5% | CCRF-CEM leukemia 120% | MOLT-4 leukemia 138%

O=C1Cc2ccccc2C(=O)N1
inactive: HCT-15 colon 99.2% | HT29 colon 88.9% | SNB-75 CNS 96.1% | SNB-19 CNS 106% | U251 CNS 86.1% | PC-3 prostate 95.2% | SK-MEL-5 melanoma 106% | UACC-62 melanoma 92.2% | LOX IMVI melanoma 42.1% | SK-MEL-28 melanoma 106% | SK-MEL-2 melanoma 92.4% | EKVX NSCLC 99.2% | SN12C renal 96.7% | UO-31 renal 75.5% | TK-10 renal 91% | ACHN renal 82.1% | CAKI-1 renal 77% | A498 renal 103% | CCRF-CEM leukemia 41.1% | MOLT-4 leukemia 69.8%
